Experimental data reported in PubChem BioAssay.
The list shows a part of the results. Activity calls are given as the source filed them.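 Rule for the calls, unless noted: active = inhibition above the hit cutoff computed for the primary STAT3 screen (cut at about 44% in these data); inactive = the rest.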

What was measured:
[1] = STAT3 reporter inhibitors, retest of hits, confirmation, U3A cells, luciferase, luminescence (AID 1265); conditions: IL-6 STAT3 luciferase reporter, at 5.7 µM, stronger effect = higher value, cell line lacks STAT1;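 note: 0% = IL-6 plus DMSO and 100% = IL-6 plus nifuroxazide control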
[2] = NF-kB reporter inhibitors in human cells, confirmation, counter-screen for STAT3 inhibitor project, cell-based, HEK293T, luciferase, TNF-alpha stimulus (AID 1308;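 active = inhibition above the mean of solvent-only control wells plus 3 SD, cutoff set per campaign, cut at about 13% in these data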;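 note: 0% = TNF-alpha with DMSO and 100% = TNF-alpha with MG high control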); conditions: TNF-alpha induced, at 5.7 µM, stronger effect = higher value
[3] = STAT1 reporter inhibitors, IFN-gamma induced, confirmation, counter-screen for STAT3 inhibitor project, cell-based, NIH 3T3, luciferase luminescence (AID 1317;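 active = inhibition above the mean plus 3 SD of solvent-only control wells, limit set per screening run, cut at about 16% in these data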;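 note: 0% = DMSO with IFN-gamma and 100% = nifuroxazide control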); conditions: NIH 3T3 STAT1-luciferase reporter, at 5.7 µM, stronger effect = higher value
[4] = molecular target: Neuropeptide Y receptor type 2 (Homo sapiens) (UniProt P49146); assay: NPY-Y2 potentiators or agonists, confirmation, cell-based (AID 1539; in the data active = activation above about 33%); conditions: cell-based NPY-Y2 potentiator/agonist assay; at 3.6 µM; stronger effect = higher value
[5] = molecular target: Neuropeptide Y receptor type 1 (Homo sapiens) (UniProt P25929); assay: NPY-Y1 potentiators or agonists, counter-screen for NPY-Y2 potentiator project, cell-based, fluorescence (AID 1651; in the data active = activation above about 45%;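 note: cells stimulated with submaximal NPY then isoproterenol with phosphodiesterase inhibitor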); conditions: Y1 HEK293-CNG cells, membrane potential fluorescence; at 3.6 µM; stronger effect = higher value
[6] = molecular target: Neuropeptide Y receptor type 1 (Homo sapiens) (UniProt P25929); assay: NPY-Y1 direct agonists, selectivity assay for NPY-Y2 potentiator project, cell-based, fluorescence (AID 1702;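 active = activation above the mean of DMSO-only control wells plus 3 SD, cut at about 18% in these data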;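 note: cells stimulated with 1 µM isoproterenol plus the PDE inhibitor Ro 20-1724; 0% = isoproterenol with DMSO and no NPY and 100% = 40 nM NPY; Y1 agonists lower the membrane potential dye signal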); conditions: HEK293 Y1-CNGC, membrane potential fluorescence, agonism; at 3.6 µM; stronger effect = higher value
[7] = CNGC cAMP sensor activity inhibitors, counter-screen for NPY-Y2 potentiator project, cell-based, HEK293-CNG parental, membrane potential fluorescence (AID 1703;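 active = inhibition above the control-well mean plus 3 SD of those wells, cut at about 22% in these data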;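 note: 0% = DMSO with isoproterenol and 100% = DMSO without isoproterenol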); conditions: isoproterenol cAMP, at 3.6 µM, stronger effect = higher value
[8] = molecular target: Neuropeptide Y receptor type 2 (Homo sapiens) (UniProt P49146); assay: NPY-Y2 direct agonists, counter-screen for NPY-Y2 potentiator project, cell-based, fluorescence (AID 1710;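 active = activation above the mean of solvent-only control wells plus 3 SD, cut at about 10% in these data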;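 note: cells stimulated by isoproterenol with no NPY added so direct agonism is tested; 0% = DMSO with isoproterenol alone and 100% = NPY at EC100 plus isoproterenol; agonism lowers probe fluorescence through less cAMP and CNG channel opening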); conditions: HEK293 Y2/CNGC cells, membrane potential fluorescence, agonist mode; at 3.6 µM; stronger effect = higher value
[9] = system: DAF-12 nuclear receptor (Heterodera glycines), GAL4-LBD fusion; assay: H. glycines DAF-12 receptor agonists, confirmation, cell-based, luminescence, HEK293, GAL4-LBD fusion (AID 743050;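 active = mean activation over triplicate wells above the hit cutoff derived from the earlier primary screen, cut at about 11% in these data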;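 note: 0% = DMSO low control and 100% = 2 mM sodium butyrate high control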); conditions: HEK293 GAL4-hgDAF12 luciferase reporter, agonist mode; at 6.8 µM; stronger effect = higher value; percent of butyrate response
[10] = molecular target: Oxysterols receptor LXR-beta (Homo sapiens) (UniProt P55055); assay: LXR agonists, Gal4 luciferase reporter, confirmation, counter-screen for hgDAF-12 agonist project, cell-based, luminescence, HEK293, H. glycines campaign (AID 743051;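 active = mean activation of the triplicate above a set limit carried over from the primary screen, none filed active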); conditions: 24 h, at 6.8 µM, stronger effect = higher value
[11] = STAT1 signaling activators, confirmation, cell-based, HTS, luciferase reporter (AID 1262;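 active = activation above a set limit carried over from the earlier primary STAT1 screen, cut at about 140% in these data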;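 note: simple ratio to median IFN-gamma plus DMSO wells so 0% means no light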); conditions: NIH 3T3 STAT1-luciferase reporter, IFN-gamma potentiation, luminescence; at 5.7 µM; stronger effect = higher value; 100% = IFN-gamma EC80 alone, no compound
[12] = NF-kB reporter activators, TNF-alpha stimulated, counter-screen for STAT1 activator project, cell-based, HEK293T, luciferase luminescence (AID 1306;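 active = activation above the mean of solvent-only control wells plus 3 SD, set per campaign, cut at about 130% in these data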;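 note: TNF-alpha given at a submaximal dose yielding about 80% of full reporter signal; values are well signal over median control so 100% means no change and 0% no light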); conditions: at 5.7 µM, stronger effect = higher value, 100% = TNF-alpha with vehicle only
[13] = molecular target: Signal transducer and activator of transcription 3 (Homo sapiens) (UniProt P40763); assay: STAT3 reporter activation by STAT1 hits, confirmation, counter-screen for STAT1 activator project, U3A cells, luciferase, luminescence (AID 1316;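 active = activation above the solvent-only control well mean plus 3 SD, set per plate batch, cut at about 110% in these data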;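 note: 0% = no luminescence and 100% = median IL-6 plus DMSO wells; higher means more STAT3 reporter activation so hits are non-selective activators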); conditions: IL-6, luminescence, at 5.7 µM, stronger effect = higher value, 100 = IL-6 alone, no compound effect, cells lack STAT1
[14] = molecular target: Oxysterols receptor LXR-beta (Homo sapiens) (UniProt P55055); assay: LXR agonists, Gal4 luciferase reporter, confirmation, counter-screen for hcDAF-12 agonist project, cell-based, luminescence, HEK293, H. contortus campaign (AID 743027;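 active = mean percent activation of the reporter above a cutoff set as the average over tested compounds plus their standard deviation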); conditions: HEK293 Gal4-LXR tk-luc reporter, 24 h, at 6.8 µM, stronger effect = higher value, normalized: DMSO 0%, positive control 100%
[15] = system: Nuclear hormone receptor DAF-12 (Haemonchus contortus); assay: H. contortus DAF-12 receptor agonists, confirmation, cell-based, luminescence, HEK293, lit1-tk-luc, triplicate (AID 743032;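 active = mean activation across triplicate tests above the threshold derived from the earlier primary screen, cut at about 5.5% in these data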;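 note: 0% = DMSO only wells and 100% = 3 µM Δ7-dafachronic acid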); conditions: HEK293 hcDAF-12 lit1-tk-luc reporter, at 6.8 µM, stronger effect = higher value, % of Δ7-dafachronic acid response
[16] = molecular target: Galanin receptor type 2 (Homo sapiens) (UniProt O43603); assay: GALR2 antagonists, retest of hits, confirmation, cell-based (AID 866; in the data active = inhibition above about 27%;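 note: cells stimulated with galanin at about its EC80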); conditions: GALR2-expressing cells, antagonist mode, at 4 µM, stronger effect = higher value
[17] = inhibitors of NFAT-driven beta-lactamase reporter, confirmation, counter-screen for GALR2 antagonist project, CHO NFAT-bla cells, FRET readout (AID 867;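 active = inhibition above the mean inhibition across tested compounds plus 3 SD, cut at about 27% in these data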;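 note: 0% = 500 nM thapsigargin stimulated wells and 100% = unstimulated BSA only wells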); conditions: thapsigargin-stimulated, at 4.2 µM, stronger effect = higher value
[18] = molecular target: Photoreceptor-specific nuclear receptor (Homo sapiens) (UniProt Q9Y5X4); assay: NR2E3 agonist confirmation in cells, cell-based, luminescence, CHO-S two-hybrid (AID 624378;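 active = average inhibition above a cutoff equal to the mean inhibition of all tested compounds plus one SD, cut at about 70% in these data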;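 note: 0% = DMSO in NR2E3 cells and 100% = DMSO in cells lacking NR2E3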); conditions: CHO-S mammalian two-hybrid NR2E3-NCOR, luciferase luminescence; at 3.98 µM; stronger effect = higher value
[19] = GAL4-VP16 reporter modulators, confirmation, counter-screen for NR2E3 agonist project, cell-based, luminescence, CHO-S, high throughput (AID 624379;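 active = mean inhibition above a cutoff equal to the average over all tested compounds plus one standard deviation, cut at about 70% in these data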;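 note: luciferase from a UAS reporter driven by GAL4-VP16 transactivation; 0% = DMSO with VP16-transfected cells and 100% = DMSO with cells lacking VP16; higher means less reporter light so more repression of VP16 activity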); conditions: CHO-S GAL4-VP16 luciferase reporter, at 3.98 µM, stronger effect = higher value
[20] = Gal4-VP16 luciferase reporter inhibitors, counter-screen for COUP-TFII antagonist project, cell-based, luminescence, HEK293 (AID 687007; in the data active = inhibition above about 13%); conditions: at 8.5 µM, stronger effect = higher value
[21] = molecular target: COUP transcription factor 2 (Homo sapiens) (UniProt P24468); assay: NR2F2 transcriptional activity inhibitors, confirmation, cell-based, luciferase reporter, HEK293, triplicate (AID 687008;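 active = mean inhibition over three repeats above a set limit taken from the earlier primary screen, cut at about 38% in these data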;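 note: 100% = cells given the luciferase reporter alone without the COUP-TF2 vector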); conditions: HEK293 NGFI-A luciferase reporter, luminescence; at 8.5 µM; stronger effect = higher value
[22] = molecular target: Peroxisome proliferator-activated receptor gamma (Homo sapiens) (UniProt P37231); assay: agonists of PPARgamma SRC-2 coactivator recruitment, confirmation, biochemical, HTS (AID 1297; in the data active = activation above about 22%;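 note: 0% = vehicle alone and 100% = reference agonist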); conditions: biochemical SRC-2 recruitment by PPARgamma; at 8 µM; stronger effect = higher value
[23] = molecular target: Peroxisome proliferator-activated receptor gamma (Homo sapiens) (UniProt P37231); assay: PPARgamma agonists recruiting SRC-1 coactivator, confirmation, biochemical (AID 1300; in the data active = activation above about 20%;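 note: 0% = vehicle wells and 100% = reference agonist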); conditions: PPARgamma–SRC-1 coactivator recruitment biochemical assay; at 8 µM; stronger effect = higher value
[24] = molecular target: Peroxisome proliferator-activated receptor gamma (Homo sapiens) + Nuclear receptor coactivator 3 (Homo sapiens) (UniProt P37231+Q9Y6Q9); assay: PPARgamma-driven SRC-3 coactivator recruitment agonists, confirmation, biochemical (AID 1301; in the data active = activation above about 24%;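 note: 0% = vehicle wells and 100% = reference agonist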); conditions: biochemical PPARgamma-SRC-3 coactivator recruitment, agonist mode; at 8 µM; stronger effect = higher value
[25] = StAR promoter reporter inhibitors, counter-screen for LRH-1 inverse agonist project, cell-based, luminescence, high throughput (AID 651611; in the data active = inhibition above about 28%); conditions: StAR promoter luciferase reporter counterscreen, at 3.6 µM, stronger effect = higher value
[26] = molecular target: Nuclear receptor subfamily 5 group A member 2 (Homo sapiens) (UniProt O00482); assay: LRH-1 (NR5A2) inverse agonists, retest, confirmation, cell-based, luminescence (AID 651613; in the data active = inhibition above about 42%;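 note: HEK293T cells co-transfected with LRH-1 and StAR promoter luciferase reporter; 0% = vehicle wells and 100% = parental cells lacking receptor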); conditions: cell-based LRH-1 luciferase reporter, inverse agonism; at 3.6 µM; stronger effect = higher value
[27] = molecular target: Steroidogenic factor 1 (Homo sapiens) (UniProt Q13285); assay: SF1 (NR5A1) inverse agonists, counter-screen for LRH-1 inverse agonist project, cell-based, luminescence, high throughput (AID 651614; in the data active = inhibition above about 44%;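 note: cells cotransfected with StAR promoter reporter and SF1 expression vector; 0% = vehicle on cells with receptor and 100% = vehicle on cells lacking receptor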); conditions: cell-based SF1 luciferase reporter, at 3.6 µM, stronger effect = higher value
[28] = VP16 transactivation reporter inhibitors, counter-screen for LRH-1 inverse agonist project, cell-based, luminescence, high throughput (AID 651615; in the data active = inhibition above about 33%); conditions: Gal4-VP16 luciferase reporter cells, at 3.6 µM, stronger effect = higher value
[29] = molecular target: Nuclear receptor coactivator 1 (Homo sapiens) (UniProt Q15788); assay: SRC1 coactivator transcriptional activity inhibitors, confirmation, cell-based, luminescence, quadruplicate (AID 588820;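 active = mean inhibition above 46.68%, the untreated control wells mean plus 3 SD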;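 note: 0% = DMSO wells and 100% = gossypol 36 µM treated wells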); conditions: HEK293 GAL4-SRC1 luciferase reporter, at 3.6 µM, stronger effect = higher value
[30] = VP16 transactivation inhibitors, counter-screen for SRC1 inhibitor project, cell-based, luminescence, high throughput (AID 588824; in the data active = inhibition above about 25%); conditions: cell-based VP16 transactivation luciferase luminescence; at 3.6 µM; stronger effect = higher value

Steroidogenic factor 1 (Homo sapiens), sequence (Q13285 whole entry, looked up, the tested form may be a part): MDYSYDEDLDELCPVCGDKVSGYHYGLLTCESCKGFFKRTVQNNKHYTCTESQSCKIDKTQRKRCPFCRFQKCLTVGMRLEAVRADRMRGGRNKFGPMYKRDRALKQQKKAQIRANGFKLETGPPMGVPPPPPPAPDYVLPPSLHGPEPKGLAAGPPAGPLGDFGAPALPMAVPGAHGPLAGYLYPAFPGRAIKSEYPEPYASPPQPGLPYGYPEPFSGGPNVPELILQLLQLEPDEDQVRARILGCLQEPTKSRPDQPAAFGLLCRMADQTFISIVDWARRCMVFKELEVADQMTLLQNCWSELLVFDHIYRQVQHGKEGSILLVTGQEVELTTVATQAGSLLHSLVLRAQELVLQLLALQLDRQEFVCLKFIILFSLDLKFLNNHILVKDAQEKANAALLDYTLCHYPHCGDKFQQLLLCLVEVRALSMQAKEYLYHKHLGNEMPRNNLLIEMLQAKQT
Oxysterols receptor LXR-beta (Homo sapiens), sequence (P55055 whole entry, looked up, the tested form may be a part): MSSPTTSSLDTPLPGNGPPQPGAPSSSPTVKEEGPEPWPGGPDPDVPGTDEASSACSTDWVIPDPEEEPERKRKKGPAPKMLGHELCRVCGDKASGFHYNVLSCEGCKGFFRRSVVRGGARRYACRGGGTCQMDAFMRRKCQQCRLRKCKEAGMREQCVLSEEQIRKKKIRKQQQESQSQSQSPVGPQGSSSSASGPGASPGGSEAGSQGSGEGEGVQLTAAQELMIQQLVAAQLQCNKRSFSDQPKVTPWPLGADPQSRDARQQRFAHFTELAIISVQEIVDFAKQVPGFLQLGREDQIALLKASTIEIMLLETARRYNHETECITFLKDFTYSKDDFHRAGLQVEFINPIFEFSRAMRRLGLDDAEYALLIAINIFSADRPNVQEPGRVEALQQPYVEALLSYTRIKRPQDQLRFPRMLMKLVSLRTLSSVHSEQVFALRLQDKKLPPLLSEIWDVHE
Nuclear receptor subfamily 5 group A member 2 (Homo sapiens), sequence (O00482 whole entry, looked up): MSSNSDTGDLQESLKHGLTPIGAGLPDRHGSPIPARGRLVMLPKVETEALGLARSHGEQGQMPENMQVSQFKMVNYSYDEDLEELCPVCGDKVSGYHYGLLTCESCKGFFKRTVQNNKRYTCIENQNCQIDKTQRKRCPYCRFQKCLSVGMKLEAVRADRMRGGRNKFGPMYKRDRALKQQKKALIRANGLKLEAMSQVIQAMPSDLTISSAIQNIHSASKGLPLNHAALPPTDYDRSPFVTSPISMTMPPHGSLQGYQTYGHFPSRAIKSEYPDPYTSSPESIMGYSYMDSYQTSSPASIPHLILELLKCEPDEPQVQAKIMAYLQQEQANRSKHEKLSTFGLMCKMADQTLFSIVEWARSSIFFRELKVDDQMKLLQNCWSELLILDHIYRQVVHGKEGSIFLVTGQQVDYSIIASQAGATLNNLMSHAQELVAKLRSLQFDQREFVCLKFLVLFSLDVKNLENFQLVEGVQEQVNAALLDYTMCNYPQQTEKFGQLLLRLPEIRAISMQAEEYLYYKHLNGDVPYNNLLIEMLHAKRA
Photoreceptor-specific nuclear receptor (Homo sapiens), sequence (Q9Y5X4 whole entry, looked up, the tested form may be a part): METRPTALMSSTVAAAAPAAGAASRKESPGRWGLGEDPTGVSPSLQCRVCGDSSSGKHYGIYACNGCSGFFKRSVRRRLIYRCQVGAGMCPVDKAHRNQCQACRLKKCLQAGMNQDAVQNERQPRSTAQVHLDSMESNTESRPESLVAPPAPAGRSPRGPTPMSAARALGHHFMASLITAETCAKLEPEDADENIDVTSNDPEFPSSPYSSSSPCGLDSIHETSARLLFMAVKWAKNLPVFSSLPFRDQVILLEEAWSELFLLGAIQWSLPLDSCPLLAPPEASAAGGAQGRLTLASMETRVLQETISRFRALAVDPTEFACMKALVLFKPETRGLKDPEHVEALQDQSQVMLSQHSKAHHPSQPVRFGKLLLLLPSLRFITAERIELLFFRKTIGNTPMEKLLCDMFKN
COUP transcription factor 2 (Homo sapiens), sequence (P24468 whole entry, looked up): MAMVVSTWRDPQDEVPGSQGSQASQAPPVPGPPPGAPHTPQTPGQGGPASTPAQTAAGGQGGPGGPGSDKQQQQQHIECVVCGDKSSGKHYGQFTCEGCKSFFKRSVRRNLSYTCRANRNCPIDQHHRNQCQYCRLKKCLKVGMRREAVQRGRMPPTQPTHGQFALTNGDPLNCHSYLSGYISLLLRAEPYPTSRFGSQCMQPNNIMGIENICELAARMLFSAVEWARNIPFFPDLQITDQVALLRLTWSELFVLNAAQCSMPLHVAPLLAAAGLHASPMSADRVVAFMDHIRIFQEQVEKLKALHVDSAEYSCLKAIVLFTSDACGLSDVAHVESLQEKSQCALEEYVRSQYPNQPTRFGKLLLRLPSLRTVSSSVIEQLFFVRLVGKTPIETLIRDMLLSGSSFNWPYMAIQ
Peroxisome proliferator-activated receptor gamma (Homo sapiens) + Nuclear receptor coactivator 3 (Homo sapiens), sequence (P37231 whole entry, looked up): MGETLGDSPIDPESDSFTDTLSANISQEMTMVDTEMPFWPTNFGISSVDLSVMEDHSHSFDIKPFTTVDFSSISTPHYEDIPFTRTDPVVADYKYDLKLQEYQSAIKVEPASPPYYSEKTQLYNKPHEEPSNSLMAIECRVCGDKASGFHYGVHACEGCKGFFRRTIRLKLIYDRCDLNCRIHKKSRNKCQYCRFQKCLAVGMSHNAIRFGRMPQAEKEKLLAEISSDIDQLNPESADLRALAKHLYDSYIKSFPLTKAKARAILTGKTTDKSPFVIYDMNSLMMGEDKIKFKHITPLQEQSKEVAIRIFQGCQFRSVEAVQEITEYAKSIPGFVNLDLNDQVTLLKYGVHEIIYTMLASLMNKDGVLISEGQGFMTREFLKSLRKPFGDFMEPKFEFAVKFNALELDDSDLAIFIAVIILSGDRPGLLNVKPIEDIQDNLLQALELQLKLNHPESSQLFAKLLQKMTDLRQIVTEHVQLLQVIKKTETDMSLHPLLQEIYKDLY
Peroxisome proliferator-activated receptor gamma (Homo sapiens) + Nuclear receptor coactivator 3 (Homo sapiens), sequence (Q9Y6Q9 whole entry, looked up): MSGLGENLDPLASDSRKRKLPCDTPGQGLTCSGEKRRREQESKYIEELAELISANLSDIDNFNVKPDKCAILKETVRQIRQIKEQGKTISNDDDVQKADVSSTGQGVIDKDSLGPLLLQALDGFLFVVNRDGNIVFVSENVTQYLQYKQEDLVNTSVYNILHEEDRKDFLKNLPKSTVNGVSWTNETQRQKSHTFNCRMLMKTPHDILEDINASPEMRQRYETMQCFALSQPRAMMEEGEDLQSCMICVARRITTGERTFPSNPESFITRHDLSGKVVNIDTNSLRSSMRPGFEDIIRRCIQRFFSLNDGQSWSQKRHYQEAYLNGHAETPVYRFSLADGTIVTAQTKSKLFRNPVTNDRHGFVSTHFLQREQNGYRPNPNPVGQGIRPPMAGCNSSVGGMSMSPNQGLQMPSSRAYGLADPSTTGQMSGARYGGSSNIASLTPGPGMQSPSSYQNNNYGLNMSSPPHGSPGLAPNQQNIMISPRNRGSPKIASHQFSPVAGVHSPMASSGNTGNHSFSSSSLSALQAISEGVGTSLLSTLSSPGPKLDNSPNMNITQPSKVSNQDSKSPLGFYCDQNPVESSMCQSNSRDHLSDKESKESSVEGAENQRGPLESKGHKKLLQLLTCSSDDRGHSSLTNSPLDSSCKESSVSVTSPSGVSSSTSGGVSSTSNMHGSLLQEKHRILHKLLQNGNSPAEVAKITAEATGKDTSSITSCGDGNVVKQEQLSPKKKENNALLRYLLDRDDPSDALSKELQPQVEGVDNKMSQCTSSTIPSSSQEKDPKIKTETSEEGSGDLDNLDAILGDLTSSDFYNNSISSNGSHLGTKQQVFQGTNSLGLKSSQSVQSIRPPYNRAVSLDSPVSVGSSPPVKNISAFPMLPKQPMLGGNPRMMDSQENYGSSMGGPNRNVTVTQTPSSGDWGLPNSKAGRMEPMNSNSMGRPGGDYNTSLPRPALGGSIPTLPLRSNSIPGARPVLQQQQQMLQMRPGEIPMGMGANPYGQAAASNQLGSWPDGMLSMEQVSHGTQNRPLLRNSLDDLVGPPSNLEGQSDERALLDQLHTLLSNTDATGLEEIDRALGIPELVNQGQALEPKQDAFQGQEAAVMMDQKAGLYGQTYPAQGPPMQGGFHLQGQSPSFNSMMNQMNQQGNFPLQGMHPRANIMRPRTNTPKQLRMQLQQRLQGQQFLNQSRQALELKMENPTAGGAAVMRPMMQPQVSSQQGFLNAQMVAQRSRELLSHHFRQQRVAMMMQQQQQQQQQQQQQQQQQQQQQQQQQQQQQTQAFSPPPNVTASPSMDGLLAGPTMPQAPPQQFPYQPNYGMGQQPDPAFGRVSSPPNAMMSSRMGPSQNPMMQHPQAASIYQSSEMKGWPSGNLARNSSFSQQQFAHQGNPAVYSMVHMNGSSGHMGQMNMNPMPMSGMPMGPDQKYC
Peroxisome proliferator-activated receptor gamma (Homo sapiens), sequence (P37231 whole entry, looked up): as the sequence (P37231 whole entry, looked up) above

Cc1nc(-c2ccc(NC(=O)c3cccs3)cc2)cs1
inactive: inhibition [1] 27.5% | inhibition [2] -26.7% | inhibition [3] -111%

CCSc1nnc(NC(=O)c2ccc(C)cc2)s1
inactive: inhibition [1] 21.2% | inhibition [2] -24.2% | inhibition [3] -63% | activation [4] -4.89% | activation [5] -0.65% | activation [6] -1.02% | inhibition [7] -0.46% | activation [8] -10.9% | activation [10] 0.93%
active: activation [9] 17.3%

Cc1cc(Cl)ccc1OCc1nc(-c2ccncc2)no1
active: activation (% of control) [11] 165% | activation (% of control) [12] 138% | activation [9] 15.6%
inactive: activation (% of control) [13] 106% | activation [10] 0.57%

CC(C)CC(=O)N/C(N)=N/c1nc2ccccc2s1
active: activation [15] 5.93%
inactive: inhibition [1] 6.93% | inhibition [2] -39.6% | inhibition [3] -138% | activation [14] 1.25%

Cc1ccc(F)cc1NC(=O)Cc1nn(C)c(=O)c2ccccc12
inactive: inhibition [17] 12.4% | inhibition [18] 65.1% | inhibition [19] 61.5% | inhibition [20] 9%
active: inhibition [16] 33.5% | inhibition [1] 51.9% | inhibition [2] 16.1% | inhibition [3] 21.2% | inhibition [21] 48.1%

COc1cc(SC)ccc1C(=O)Nc1cc(C)ccn1
inactive: inhibition [1] 8.73% | inhibition [2] -35.4% | inhibition [3] -139% | activation [14] 1.02% | activation [15] 4.37% | activation [10] 1.05%
active: activation [9] 17.2%

COc1ccc(-c2csc(Nc3ccccn3)n2)cc1
active: activation [15] 6.22%
inactive: inhibition [1] 15.2% | inhibition [2] -36.5% | inhibition [3] -205% | activation [14] 1.36%

O=c1oc(/C=C/c2ccccc2)nc2ccccc12
inactive: inhibition [1] 10.7% | inhibition [2] -7.17% | inhibition [3] -42.9% | activation [10] 0.58%
active: activation [9] 14.4%

CCN(CCCNC(=O)CSc1cc(=O)n(C)c2cc(Cl)ccc12)Cc1ccccc1
inactive: activation [23] 19.2% | activation [24] 20.4%
active: activation [22] 29.4%

O=C(Nc1ccc(Cl)cn1)c1ccc2c(c1)OCCO2
inactive: inhibition [1] 26.7% | inhibition [2] -3.07% | inhibition [3] -103% | activation [10] 0.89%
active: activation [9] 13.4%

COc1ccc(NS(=O)(=O)c2ccc(NC(=O)c3ccc(N(C)S(C)(=O)=O)cc3)cc2)cc1
inactive: inhibition [2] 9.03% | inhibition [3] 5.2% | inhibition [25] 19.3% | inhibition [20] 8.59%
active: inhibition [1] 56.6% | inhibition [26] 50.5% | inhibition [27] 46.7% | inhibition [28] 40.7% | inhibition [21] 45%

Cc1ccc(N/C=C/C(=O)c2ccccc2)cc1C
inactive: inhibition [1] 20.9% | inhibition [3] -55.2% | activation [14] 1.51% | activation [9] 8.78% | activation [10] 1.25%
active: inhibition [2] 13.8% | activation [15] 16.8%

O=C(Nc1nc(-c2ccc3c(c2)OCO3)cs1)c1ccncc1
active: inhibition [1] 49.5% | inhibition [21] 50.7%
inactive: inhibition [2] 11.5% | inhibition [3] 6.97% | inhibition [20] -26.7%

CN(Cc1cccnc1)C(=O)c1cc(COc2ccc3ncccc3c2)on1
active: inhibition [1] 75.9% | inhibition [2] 25.1% | inhibition [3] 27.1% | inhibition [30] 26.4% | inhibition [18] 89.1% | inhibition [19] 78.8% | inhibition [21] 59%
inactive: inhibition [29] -14.7% | inhibition [20] 0.64%

CCN(/N=C/c1ccc(N(C)C)cc1)c1nc2ccccc2[nH]1
inactive: activation [22] 9.9% | activation [23] 6.2% | activation [24] 6.08%

COc1ccc(Cn2c(=O)sc3ccccc32)cc1OC
inactive: inhibition [1] 36.6% | inhibition [2] 2.57% | inhibition [3] 13.3% | inhibition [19] 64.8% | inhibition [20] -3.5% | inhibition [21] 26.6%
active: inhibition [18] 70.9%

CCc1ccc2oc(-c3ccc(N)cc3)nc2c1
inactive: inhibition [1] 36.1% | inhibition [3] -84.8% | activation [14] 1.54% | activation [10] 1.35%
active: inhibition [2] 13.1% | activation [15] 10.2% | activation [9] 18.3%

O=C(Nc1ccn(Cc2ccccc2)n1)c1n[nH]c([N+](=O)[O-])c1Cl
active: activation [9] 11.6%
inactive: inhibition [1] 12.7% | inhibition [2] -0.1% | inhibition [3] -63.1% | activation [10] 0.82%

Cc1nc(CNS(=O)(=O)c2ccc(Oc3ccccc3)cc2)cs1
active: inhibition [1] 43.6% | inhibition [18] 87.9% | inhibition [19] 82.8% | inhibition [26] 44.6% | inhibition [27] 43.7% | inhibition [28] 37%
inactive: inhibition [2] 6.1% | inhibition [3] 12.1% | inhibition [25] 11% | inhibition [20] 1.48% | inhibition [21] 27%

CCCOC(=O)c1[nH]c2c(c1C)C(=O)CC(c1cc(OC)c(OC)c(OC)c1)C2 (centres undefined)
inactive: inhibition [19] 65% | inhibition [20] 6.54%
active: inhibition [1] 61% | inhibition [2] 29% | inhibition [3] 25.8% | inhibition [18] 73.9% | inhibition [25] 29% | inhibition [26] 54.7% | inhibition [27] 54.1% | inhibition [28] 41% | inhibition [21] 49.6%

O=C(O)Cc1sc(-c2ccccc2)nc1-c1cccs1
active: activation [22] 42.6% | activation [23] 34.7% | activation [24] 32.9%
